Source: the supplement of paper PMC9177965
Where “and” joins values, the source holds several entries; their conditions need not be identical. Equal entries are not always repeated.

Test system: HT29 sg-Ctrl (RNF43 wildtype)
Assay: cell viability activity relative to DMSO (negative = inhibition); higher = more viable cells (less growth inhibition)
Details: 5 µM; 96 h
Method: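 Broad Repurposing Library primary screen at a single dose of 5 uM. HT29 sg-Ctrl and HT29 RNF43 G659fs CRISPR-edited isogenic cells were seeded at 2500 cells/well in 384-well plates in duplicate and treated for 96 h. Viability was read by CellTiter-Glo and reported as % activity relative to DMSO, with MG132 as the positive control (negative = growth inhibition).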

Point of comparison: `C[C@@H](Oc1cc(-c2cnn(C3CCNCC3)c2)cnc1N)c1c(Cl)ccc(F)c1Cl`, cell viability activity -95.4%. Against it:
- NC(=NC1C2CC3CC(C2)CC1C3)Nc1ccc(I)cc1 (configuration not stated) — higher, -69.8%
- CCc1c(O)cc(O)c(C(=O)c2ccc(OCCN3CCOCC3)c(OC)c2)c1CC(=O)N(CCOC)CCOC — higher, -90%
- OCCCNc1cc(-c2ccnc(Nc3cccc(Cl)c3)n2)ccn1 — higher, -86%
- CCNC(=O)Nc1ccc(-c2nc3c(c(N4CCOC[C@@H]4C)n2)CCN(C2COC2)C3)cc1 — higher, -22%
- Cc1ncc(NC(=O)c2ccc(CN3CCN(C)CC3)c(C(F)(F)F)c2)cc1Nc1nccc(-c2cccnc2)n1 — higher, -49%
- COc1cc(N2CCC(N3CCN(C)CC3)CC2)ccc1Nc1ncc(Cl)c(Nc2ccccc2S(=O)(=O)C(C)C)n1 — higher, -66.5%
- CN1CCN(CCOc2cc(OC3CCOCC3)c3c(Nc4c(Cl)ccc5c4OCO5)ncnc3c2)CC1 — higher, -58.9%
- CCOC(=O)[C@H](Cc1ccccc1)NC(=O)c1cc(Cl)c(OCCN2CCN(C)CC2)c(Cl)c1O — higher, -41.2%
- CN(C)Cc1ccc(S(=O)(=O)n2ccc(/C=C/C(=O)NO)c2)cc1 — higher, -64.6%
- CC(C)CC(=O)Nc1n[nH]c2c1CN(C(=O)C1CCN(C)CC1)C2(C)C — higher, -61.4%
- COc1cc2c(cc1OC)-c1cc3nc4ccccc4nc3n1C(C)(C)C2 — higher, -78.1%
- CCN(CC)Cc1ccc2cc(COC(=O)Nc3ccc(C(=O)NO)cc3)ccc2c1 — higher, -84.2%
- CCN(CC)CCCCNc1ncc2cc(-c3c(Cl)cccc3Cl)c(NC(=O)NC(C)(C)C)nc2n1 — higher, -33%
- CO[C@@H](C)Cn1c(=O)n(C)c2cnc3ccc(-c4cncc(C(C)(C)O)c4)cc3c21 — higher, -78.6%
- CNC(=O)CN1CCC(Oc2cc3c(Nc4cccc(Cl)c4F)ncnc3cc2OC)CC1 — higher, -24.1%
- Cc1ccc(C(=O)N(CCCN)[C@@H](c2nc3cc(Cl)ccc3c(=O)n2Cc2ccccc2)C(C)C)cc1 — higher, -66.5%
- COc1ccc(-c2nc(N3CCOCC3)c3sc(CN(C)c4ncc(C(=O)NO)cn4)cc3n2)cn1 — higher, -93.5%
- COc1cccc(-c2cc(F)ccc2[C@H]2Cc3nc(N)nc(C)c3C(=O)N2)n1 — higher, -81.1%
- Cc1ccc2c(Br)cc(Br)c(OC(=O)c3ccccc3)c2n1 — higher, -34.5%
- COc1c(C)cnc(Cn2cc(C#CCC(C)(C)O)c3c(Cl)nc(N)nc32)c1C — higher, -88.4%
- C/C=C1\NC(=O)[C@H]2CSSCC/C=C/[C@H](CC(=O)N[C@H](C(C)C)C(=O)N2)OC(=O)[C@H](C(C)C)NC1=O — higher, -77.3%
- O=C(/C=C\n1cnc(-c2cc(C(F)(F)F)cc(C(F)(F)F)c2)n1)NNc1cnccn1 — higher, -69.8%
- C[C@]1(O)C[C@@H](c2nc(-c3ccc4ccc(-c5ccccc5)nc4c3)c3c(N)nccn32)C1 — higher, -26.2%
- COc1c(C)c2c(c(O)c1C/C=C(\C)CCC(=O)O)C(=O)OC2 — higher, -27.7%
- CN(C)CCCCC(=O)Nc1ccc(NC(=S)NC(=O)c2ccc(C(C)(C)C)cc2)cc1 — higher, -91.9%
- CN1CCN(CCCN2c3ccccc3Sc3ccc(C(F)(F)F)cc32)CC1 — higher, -18.8%
- CC[C@@H](C(=O)[C@@H](C)[C@@H](O)[C@H](C)CCc1ccc(C)c(O)c1C(=O)O)[C@H]1O[C@](CC)([C@H]2CC[C@](O)(CC)[C@H](C)O2)C[C@@H]1C — higher, -42.9%
- CCCCc1oc2ccccc2c1C(=O)c1cc(I)c(OCCN(CC)CC)c(I)c1 — lower, -98.9%
- Nc1ncnc2c1c(-c1cccc(OCc3ccccc3)c1)cn2C1CC(CN2CCCC2)C1 (configuration not stated) — higher, -56.6%
- CN(C)c1ccc(C(=C2C=CC(=[N+](C)C)C=C2)c2ccc(N(C)C)cc2)cc1 — higher, -89.3%
- NC(=O)N1CCC(CC(=O)N2CCC([C@H]3c4ncc(Br)cc4CCc4cc(Cl)cc(Br)c43)CC2)CC1 — higher, -56.6%
- CC[C@@]1(O)C(=O)OCc2c1cc1n(c2=O)Cc2c-1nc1cc(F)c(C)c3c1c2[C@@H](N)CC3 — higher, -90.4%
- Cc1cnc(Nc2ccc(N3CCN(C)CC3)cc2)nc1Nc1cccc(S(=O)(=O)NC(C)(C)C)c1 — higher, -89.4%
- Cc1nc(-c2cn3c(n2)-c2ccc(-c4cnn(C(C)(C)C(N)=O)c4)cc2OCC3)n(C(C)C)n1 — higher, -48.5%
- CN(C)C(=O)c1cc2cnc(Nc3ccc(N4CCNCC4)cn3)nc2n1C1CCCC1 — higher, -39.7%

`COc1cc([C@@H]2c3cc4c(cc3[C@@H](O[C@@H]3O[C@@H]5CO[C@@H](c6cccs6)O[C@H]5[C@H](O)[C@H]3O)[C@H]3COC(=O)[C@H]23)OCO4)cc(OC)c1O` was tested, and the cell viability activity was -90.9% and -80.9%.
